# Publication PMC4336329 (PLoS ONE, 2015)
# Screen size: about 310,000 compounds; about 14,000 (4.5%) showed an effect of 50% or more. The effect is printed as a negative number. What follows is part of a selection rich in strong results, with near analogues and random picks from the rest.
# Target: human ether-à-go-go-related gene (hERG) potassium channel (human, UniProt Q12809)
# Assay: primary screen, population patch clamp on CHO cells stably expressing hERG; higher = less effect of the substance
# 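Note: peak tail current of the secondary pulse compared with the same well before compound.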
# human ether-à-go-go-related gene (hERG) potassium channel, sequence (Q12809 whole entry, looked up): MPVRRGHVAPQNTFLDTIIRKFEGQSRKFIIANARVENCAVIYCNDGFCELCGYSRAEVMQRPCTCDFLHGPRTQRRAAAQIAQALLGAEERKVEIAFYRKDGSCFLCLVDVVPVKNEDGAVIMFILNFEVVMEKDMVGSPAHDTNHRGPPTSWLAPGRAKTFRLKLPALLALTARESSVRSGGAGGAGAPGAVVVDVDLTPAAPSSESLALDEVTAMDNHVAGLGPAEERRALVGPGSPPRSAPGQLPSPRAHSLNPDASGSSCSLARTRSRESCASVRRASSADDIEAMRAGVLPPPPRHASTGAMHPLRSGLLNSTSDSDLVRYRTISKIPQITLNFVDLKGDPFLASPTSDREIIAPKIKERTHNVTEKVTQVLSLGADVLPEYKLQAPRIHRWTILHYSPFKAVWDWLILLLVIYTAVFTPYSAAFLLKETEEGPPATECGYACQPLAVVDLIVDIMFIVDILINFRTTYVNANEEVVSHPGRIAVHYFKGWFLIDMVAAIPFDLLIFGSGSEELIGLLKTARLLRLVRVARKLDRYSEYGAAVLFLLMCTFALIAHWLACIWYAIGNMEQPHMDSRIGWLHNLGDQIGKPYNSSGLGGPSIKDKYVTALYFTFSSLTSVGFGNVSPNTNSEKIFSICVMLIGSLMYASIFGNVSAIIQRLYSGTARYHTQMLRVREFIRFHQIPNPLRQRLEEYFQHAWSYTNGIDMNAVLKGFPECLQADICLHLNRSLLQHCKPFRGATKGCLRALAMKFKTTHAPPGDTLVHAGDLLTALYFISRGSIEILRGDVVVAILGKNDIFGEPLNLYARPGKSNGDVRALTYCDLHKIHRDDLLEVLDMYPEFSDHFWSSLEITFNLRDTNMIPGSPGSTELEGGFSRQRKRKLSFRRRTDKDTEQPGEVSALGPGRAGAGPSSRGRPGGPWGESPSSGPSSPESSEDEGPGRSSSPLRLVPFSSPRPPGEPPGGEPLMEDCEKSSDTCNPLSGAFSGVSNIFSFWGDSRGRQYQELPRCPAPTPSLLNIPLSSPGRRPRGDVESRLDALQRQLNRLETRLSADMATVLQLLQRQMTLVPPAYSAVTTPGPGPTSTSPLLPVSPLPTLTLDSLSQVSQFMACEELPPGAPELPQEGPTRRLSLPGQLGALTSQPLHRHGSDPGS
row,Compound,"hERG current change (%, negative = inhibition) at 10uM [%]"
1,CCn1c(SCc2ccc([N+](=O)[O-])cc2)nnc1C(C)NC(=O)c1ccccc1Br (stereo not drawn),-27.6
2,O=C(CCCc1ccccc1)Nc1ccnn1C1CCN(Cc2ccccc2)CC1,-77.3
3,COc1ccc(-c2cc(=O)[nH]c(=O)[nH]2)cc1,-3.74
4,COc1ccc(OC)c(CN2CCN(S(=O)(=O)c3ccc(NC(C)=O)cc3)CC2)c1.O=C(O)C(=O)O,-3.01
5,Nc1[nH]n2c(=O)c3c(nc2c1N=Nc1ccccc1)CCCC3,-54.3
6,Br.Cc1ccc(C2=CSC3=NCCN23)c(C)c1,-26.8
7,COc1cc(C(=S)N2CCCCC2)ccc1OCC(=O)Nc1ccccc1Cl,18.9
8,COc1ccc(NC(=O)CSc2ccc3nnc(-c4cccnc4)n3n2)cc1,-50.4
9,CCN(CC)C(=O)N1CCN(c2c([N+](=O)[O-])c(=O)oc3ccccc23)CC1,-25.7
10,CC(=O)NC1CC2CCCC(C1)N2Cc1ccc(C)cc1 (stereo not drawn),-30.5
11,Cc1ccc(S(=O)(=O)N2CCN(C(=O)c3ccccn3)CC2)cc1,9.2
12,CCCn1cnc2cc(NCc3ccccc3O)ccc21,-0.21
13,COc1ccc(Cl)cc1NC(=O)CN(C(=O)c1ccco1)C1CCCCC1,-2.36
14,C=CCc1c(C)nc2c(-c3ccccc3)cnn2c1N1CCOCC1,12.3
15,CC1CCN(c2ccc(/C=N\Nc3nncn3N)cc2[N+](=O)[O-])CC1,-5.89
16,O=C(CSc1nnc(NC(=O)Cc2ccc(F)cc2)s1)NCc1ccco1,14.3
17,COc1cc(C2CC(=O)Oc3c2c(=O)n(C)c2ccccc32)ccc1O (stereo not drawn),14.7
18,CC(C)[C@H](Nc1ccc(C(F)(F)F)cc1[N+](=O)[O-])C(=O)O.[Cl-],20
19,CCCCN1C(=O)NC(=O)C2(Cc3c(nc4ccccn4c3=O)N3CCc4ccccc4C32)C1=O (stereo not drawn),-16.6
20,O=C1CCc2cc(S(=O)(=O)N3CCC(C(=O)NCc4ccccn4)CC3)ccc2N1,16.9
21,Cc1nonc1OC(C)CNCCNc1ccc([N+](=O)[O-])cc1.Cl (stereo not drawn),-55.2
22,COC(=O)c1ccc(Oc2nc(NC(C)C)nc(N(C)C)n2)cc1,12.5
23,CN(C)C=O.COc1ccccc1NC(=O)C1=C(C)NC(=O)NC1c1ccccc1[N+](=O)[O-] (stereo not drawn),7.42

row,Compound,"hERG current change (%, negative = inhibition) at 10uM [%]"
1,CCOC(=O)N1CCN(c2c(N3CCN(c4ccc(F)cc4)CC3)c(=O)c2=O)CC1,-73.4
2,Cc1nc2ccc(Cl)cc2c(-c2ccccc2)c1C(=O)N(C)C.Cl,-5.56
3,O=C1CCCc2c1cc(C(=O)NCCCN1CCOCC1)c(=O)n2-c1ccc(Cl)cc1,1.59
4,CC(C)CN1CCN(Cc2cc(F)ccc2-n2cccn2)CC1CCO (stereo not drawn),-6.87
5,COc1ccccc1Oc1ccc(S(=O)(=O)N2CCCCC2)cc1NC(=O)CCNC(C)=O,-55.1
6,COc1ccc(CCC(=O)Nc2ccc(N3CCOCC3)cc2)cc1,-12.9
7,COc1ccc(/C=C(/NC(=O)c2ccccc2)C(=O)N2CCC(C)CC2)cc1,-38.4
8,CC1=Nc2ccc(Br)cc2C(c2ccccc2)N1CC(=O)O (stereo not drawn),33.7
9,CCC1CCCCN1CCCNC(=O)c1ccc2c(c1)NC(=O)CS2 (stereo not drawn),4.27
10,COc1ccc(OCC(=O)Nc2c(C(=O)N3CCC(N4CCCCC4)CC3)oc3ccccc23)cc1,-87.7
11,CC(=O)Nc1ccc(S(=O)(=O)NCCC(=O)Nc2cc(C)ccn2)cc1,7.68
12,Cc1ccc(CC(=O)NCc2ccc3c(c2)OCO3)cc1,2.24
13,Cl.OC(COCC1COc2ccccc2O1)CN1CCN(c2ccccc2)CC1 (stereo not drawn),-64.1
14,COc1ccc(CNCC(O)COCc2cccs2)cc1 (stereo not drawn),-60.8
15,CC(C)Cc1ccc([C@H](C)C(=O)O)cc1,7.11
16,N#CC(c1ccccc1)N(CCCCl)C(=O)c1ccccc1 (stereo not drawn),-18.9
17,COc1ccc(CC2(CO)CCN(Cc3ccc4c(c3)CCO4)CC2)cc1,-65.7
18,Cc1ccc(/C=N/NC(=O)CSc2nc3nc(C)cc(C)n3n2)cc1,-19.3
19,COc1cccc(-c2ccc(SCC(=O)NCCc3ccccc3)nn2)c1,-41.7
20,COc1ccc(NC(=O)c2ccc(-c3ccc([N+](=O)[O-])cc3)o2)cc1,-33.1
21,COC(=O)c1ccccc1NC(=O)CN1CCOCC1,5.86
22,Cc1ccc(NC(=S)NCC2CCN(C(C)c3ccccc3)C2)cc1 (stereo not drawn),-57.5
